From PubChem BioAssay (EPA / NIEHS) come the findings set out here.

Each structure is given as a SMILES string. Values joined by “and” are separate entries in the source; they are usually repeats but may differ in a detail not shown here. Equal values may be shown once. Records with an inconclusive call do not appear. More than one record can exist for a structure, and the calls need not agree. Active and inactive are the calls of the source. The calls were made as follows, unless noted: active = hit-call score of the fitted dose curve at least 0.9, where 1 is the maximum; inconclusive = response in the unintended direction; inactive = score below 0.9.

Read-out in assay [1]: glucuronosyltransferase (UGT1A1), UGT1A1 (gene 54658)
The experiment in a line: CLD_UGT1A1_6hr: CellzDirect (CLD) Gene Expression Assay for glucuronosyltransferase (UGT1A1) at 6 hours (AID 2283672). The essentials: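 Primary human hepatocytes from two donor preparations, dosed with fresh solutions in 0.2% DMSO, harvested at 6 h. UGT1A1 mRNA measured by qNPA chemiluminescence; induction fitted upward versus DMSO.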

Read-out in assay [2]: xenobiotic metabolism (CYP1A1), CYP1A1 (gene 1543)
The experiment in a line: CLD_CYP1A1_24hr: CellzDirect (CLD) Gene Expression Assay for xenobiotic metabolism (CYP1A1) at 24 hours (AID 2283673). An outline of the steps: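 Primary human hepatocytes dosed daily with fresh solutions in 0.2% DMSO vehicle. mRNA measured at 24 h by quantitative nuclease protection assay with chemiluminescence; gain-of-signal fit versus DMSO, with morphology-based cytotoxicity flags.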

Read-out in assay [3]: Cytochrome P450 2B6 (Homo sapiens) (UniProt P20813)
In words: CLD_CYP2B6_6hr: CellzDirect (CLD) Gene Expression Assay for xenobiotic metabolism (CYP2B6) at 6 hours (AID 2283677).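 Also: actives raise CYP2B6 transcript above DMSO baseline so AC50 marks an inducer.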 The essentials:
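Primary human hepatocytes dosed with chemicals at multiple concentrations, vehicle 0.2% DMSO; CYP2B6 mRNA induction measured 6 h after dosing by quantitative nuclease protection assay with chemiluminescence, gain of signal fitted relative to DMSO.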

Read-out in assay [4]: Cytochrome P450 2C19 (Homo sapiens) (UniProt P33261)
In words: CLD_CYP2C19_6hr: CellzDirect (CLD) Gene Expression Assay for xenobiotic metabolism (CYP2C19) at 6 hours (AID 2283678). An outline of the steps:
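Primary human hepatocytes from two donor preparations were dosed daily, with 0.2% DMSO as vehicle, and harvested 6 h after dosing. CYP2C19 mRNA induction was measured by qNPA chemiluminescence and fitted as gain of signal against DMSO.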

The nature of assay [5]: CCTE_Padilla_ZF_144hpf_TERATOSCORE: (Legacy) CCTE's 144 Hour Post-fertilization zebrafish Assay Teratoscore, Padilla Lab (AID 2283679; active = hit-call score of the fitted dose curve at least 0.9, where 1 is the maximum; inactive = score below 0.9;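 as to AC50: zebrafish embryos with chorions exposed by immersion from 6-8 hpf to 5 dpf with daily renewal; teratogenicity score from eye scoring of death hatching and malformations at 144 hpf; higher score means more developmental defects relative to DMSO baseline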). An outline of the steps: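 Larvae scored by eye at 144 hpf for death, hatching and malformations after a day in clean Hanks'. Before that, daily-renewed exposure at 80 uM (0.4% DMSO, 26C) from roughly 6-8 hpf through 5 dpf, 4 embryos per chemical.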

Read-out in assay [6]: Glyceraldehyde-3-phosphate dehydrogenase (Homo sapiens) (UniProt P04406)
In words: CLD_GAPDH_6hr: CellzDirect (CLD) Gene Expression Assay for Baseline Control (Glyceraldehyde 3-phosphate dehydrogenase) at 6 hours (AID 2283681).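 Also: active means increased signal relative to DMSO vehicle.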 An outline of the steps:
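Primary human hepatocytes from two donor preparations, dosed at multiple concentrations with 0.2% DMSO vehicle; GAPDH mRNA measured 6 h after dosing by chemiluminescent quantitative nuclease protection assay (qNPA) on denatured lysates. Serves as background control; cytotoxicity annotated by morphology.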

Read-out in assay [7]: HMG-CoA synthase (HMGCS2), HMGCS2 (gene 3158)
In words: CLD_HMGCS2_6hr: CellzDirect (CLD) Gene Expression Assay for HMG-CoA synthase (HMGCS2) at 6 hours (AID 2283682).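 Also: actives raise HMGCS2 transcript above the 0.2% DMSO vehicle baseline.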 An outline of the steps: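 Primary human hepatocytes dosed daily with fresh chemical, 0.2% DMSO vehicle; HMGCS2 mRNA measured at 6 h by qNPA chemiluminescence. Gain of signal fitted against DMSO; cytotoxicity flagged from phase-contrast morphology.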

Read-out in assay [8]: xenobiotic metabolism (CYP1A2), CYP1A2 (gene 1544)
In words: CLD_CYP1A2_24hr: CellzDirect (CLD) Gene Expression Assay for xenobiotic metabolism (CYP1A2) at 24 hours (AID 2283683). The essentials: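 Primary human hepatocytes from two donor preparations dosed daily with multiple concentrations of chemical, 0.2% DMSO vehicle. CYP1A2 mRNA at 24 h quantified by qNPA chemiluminescence; gain of signal analyzed relative to DMSO. Cytotoxicity flagged by phase-contrast morphology.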

Read-out in assay [9]: ABC Transporter (ABCB1), ABCB1 (gene 5243)
In words: CLD_ABCB1_24hr: CellzDirect (CLD) Gene Expression Assay for ABC Transporter (ABCB1) at 24 hours (AID 2283684). An outline of the steps: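 Primary human hepatocytes, two donor preparations, dosed daily with fresh solutions; vehicle 0.2% DMSO; harvested at 24 h. ABCB1 mRNA measured by quantitative nuclease protection assay (chemiluminescence); morphology-based cytotoxicity annotated.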

Read-out in assay [10]: Cytochrome P450 2C19 (Homo sapiens) (UniProt P33261)
The experiment in a line: CLD_CYP2C19_24hr: CellzDirect (CLD) Gene Expression Assay for xenobiotic metabolism (CYP2C19) at 24 hours (AID 2283687).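 Also: activity means mRNA induction above DMSO vehicle baseline.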 The essentials:
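Primary human hepatocytes (two donor preparations) dosed daily with fresh test chemical in 0.2% DMSO vehicle; CYP2C19 mRNA induction measured at 24 h by quantitative nuclease protection assay with chemiluminescence, fitted for gain of signal versus DMSO.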

Read-out in assay [11]: Cytochrome P450 2C9 (Homo sapiens) (UniProt P11712)
The experiment in a line: CLD_CYP2C9_24hr: CellzDirect (CLD) Gene Expression Assay for xenobiotic metabolism (CYP2C9) at 24 hours (AID 2283688). An outline of the steps: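 Primary human hepatocytes from two donor preparations, dosed daily for two days at multiple concentrations; vehicle 0.2% DMSO. CYP2C9 mRNA induction at 24 h measured by qNPA chemiluminescence relative to DMSO; cytotoxicity annotated from morphology.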

Read-out in assay [12]: Cytochrome P450 3A4 (Homo sapiens) (UniProt P08684)
In words: CLD_CYP3A4_24hr: CellzDirect (CLD) Gene Expression Assay for xenobiotic metabolism (CYP3A4) at 24 hours (AID 2283689). The essentials:
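Primary human hepatocytes from two donors dosed daily with fresh compound for two days, 0.2% DMSO vehicle. CYP3A4 mRNA at 24 hr by qNPA chemiluminescence; gain-of-signal fit versus DMSO, cytotoxicity flagged by morphology.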

Read-out in assay [13]: HMG-CoA synthase (HMGCS2), HMGCS2 (gene 3158)
The experiment in a line: CLD_HMGCS2_24hr: CellzDirect (CLD) Gene Expression Assay for HMG-CoA synthase (HMGCS2) at 24 hours (AID 2283691). The essentials:
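Primary human hepatocytes from two donor preparations, dosed daily with fresh solutions; vehicle 0.2% DMSO, 24 h harvest. HMGCS2 mRNA quantified by qNPA with S1 nuclease digestion and chemiluminescence; gain fitted versus DMSO, cytotoxicity annotated by morphology.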

Read-out in assay [14]: Cytochrome P450 2B6 (Homo sapiens) (UniProt P20813)
In words: CLD_CYP2B6_48hr: CellzDirect (CLD) Gene Expression Assay for xenobiotic metabolism (CYP2B6) at 48 hours (AID 2283699).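 Also: actives raise transcript level above DMSO so potency reflects induction.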 The essentials: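 Primary human hepatocytes dosed daily for two days over multiple concentrations, 0.2% DMSO vehicle; CYP2B6 mRNA quantified at 48 h by qNPA chemiluminescence. Induction fitted as gain of signal versus DMSO; cytotoxicity annotated by morphology.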

Read-out in assay [15]: Cytochrome P450 3A4 (Homo sapiens) (UniProt P08684)
The experiment in a line: CLD_CYP3A4_6hr: CellzDirect (CLD) Gene Expression Assay for xenobiotic metabolism (CYP3A4) at 6 hours (AID 2283680). An outline of the steps:
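Primary human hepatocytes (two donor preparations) dosed; CYP3A4 mRNA harvested at 6 h and quantified by qNPA chemiluminescence. Gain of signal fitted against 0.2% DMSO vehicle; cytotoxicity flagged by phase-contrast morphology.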

Read-out in assay [16]: organic anion transporter (SLCO1B1), SLCO1B1 (gene 10599)
In words: CLD_SLCO1B1_24hr: CellzDirect (CLD) Gene Expression Assay for organic anion transporter (SLCO1B1) at 24 hours (AID 2283690). An outline of the steps:
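Primary human hepatocytes (two donor preparations) dosed daily for two days with chemicals at multiple concentrations, 0.2% DMSO vehicle. SLCO1B1 mRNA at 24 h measured by qNPA chemiluminescence; induction fitted relative to DMSO.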

Read-out in assay [17]: alkyl and aryl transferase (GSTA2), GSTA2 (gene 2939)
The experiment in a line: CLD_GSTA2_24hr: CellzDirect (CLD) Gene Expression Assay for alkyl and aryl transferase (GSTA2) at 24 hours (AID 2283693). The essentials:
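Primary human hepatocytes (two donor preparations) dosed daily for two days with chemicals at multiple concentrations (vehicle 0.2% DMSO); GSTA2 mRNA at 24 h measured by qNPA chemiluminescence, gain-of-signal versus DMSO.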

Read-out in assay [18]: ABC Transporter (ABCB1), ABCB1 (gene 5243)
In words: CLD_ABCB1_48hr: CellzDirect (CLD) Gene Expression Assay for ABC Transporter (ABCB1) at 48 hours (AID 2283695). The essentials: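 Primary human hepatocytes from two donor preparations dosed daily on two consecutive days with 0.2% DMSO vehicle. Harvest at 48 h. ABCB1 mRNA quantified by qNPA with chemiluminescence and fitted for gain of signal versus DMSO.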

Read-out in assay [19]: Cytochrome P450 2B6 (Homo sapiens) (UniProt P20813)
In words: CLD_CYP2B6_24hr: CellzDirect (CLD) Gene Expression Assay for xenobiotic metabolism (CYP2B6) at 24 hours (AID 2283686). An outline of the steps: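 Primary human hepatocytes dosed daily for two days with fresh solutions, harvested at 24 hours; mRNA induction quantified by qNPA chemiluminescence, gain of signal vs 0.2% DMSO vehicle. Cytotoxicity annotated from phase-contrast morphology.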

Read-out in assay [20]: glucuronosyltransferase (UGT1A1), UGT1A1 (gene 54658)
The experiment in a line: CLD_UGT1A1_24hr: CellzDirect (CLD) Gene Expression Assay for glucuronosyltransferase (UGT1A1) at 24 hours (AID 2283696). An outline of the steps: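 Primary human hepatocytes from two donor preparations were dosed (0.2% DMSO vehicle) and harvested at 24 h; UGT1A1 mRNA induction was quantified by chemiluminescent qNPA, fitted as gain relative to DMSO.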

Sequence of Cytochrome P450 3A4 (Homo sapiens) (P08684 whole entry, looked up): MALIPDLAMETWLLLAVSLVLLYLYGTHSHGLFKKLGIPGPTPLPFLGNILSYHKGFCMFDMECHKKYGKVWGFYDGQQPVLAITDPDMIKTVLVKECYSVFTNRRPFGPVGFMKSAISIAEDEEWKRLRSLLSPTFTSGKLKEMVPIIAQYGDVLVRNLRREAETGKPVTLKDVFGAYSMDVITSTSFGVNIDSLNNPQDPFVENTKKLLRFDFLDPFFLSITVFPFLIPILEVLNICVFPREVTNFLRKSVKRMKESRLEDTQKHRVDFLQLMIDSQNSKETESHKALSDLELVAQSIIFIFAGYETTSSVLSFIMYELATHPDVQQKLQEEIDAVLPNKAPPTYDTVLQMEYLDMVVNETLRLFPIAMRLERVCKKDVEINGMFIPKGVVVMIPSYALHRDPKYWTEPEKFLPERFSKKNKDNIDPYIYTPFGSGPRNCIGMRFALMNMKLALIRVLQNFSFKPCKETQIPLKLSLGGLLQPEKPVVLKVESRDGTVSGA
Sequence of Cytochrome P450 2C19 (Homo sapiens) (P33261 whole entry, looked up): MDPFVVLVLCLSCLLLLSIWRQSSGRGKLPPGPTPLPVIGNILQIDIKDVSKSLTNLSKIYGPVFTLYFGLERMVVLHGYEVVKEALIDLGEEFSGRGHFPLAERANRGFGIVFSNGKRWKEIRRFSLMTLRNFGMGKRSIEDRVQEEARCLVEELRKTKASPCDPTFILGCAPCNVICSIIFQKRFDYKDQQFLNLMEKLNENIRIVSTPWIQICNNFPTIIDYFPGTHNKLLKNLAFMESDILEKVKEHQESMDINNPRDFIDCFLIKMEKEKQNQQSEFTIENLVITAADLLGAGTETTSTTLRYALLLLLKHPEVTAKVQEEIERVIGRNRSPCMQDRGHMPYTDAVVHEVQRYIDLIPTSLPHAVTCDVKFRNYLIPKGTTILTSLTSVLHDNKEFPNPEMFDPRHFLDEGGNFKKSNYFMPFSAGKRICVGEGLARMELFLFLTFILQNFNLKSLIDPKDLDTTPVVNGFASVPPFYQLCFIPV
Sequence of Glyceraldehyde-3-phosphate dehydrogenase (Homo sapiens) (P04406 whole entry, looked up): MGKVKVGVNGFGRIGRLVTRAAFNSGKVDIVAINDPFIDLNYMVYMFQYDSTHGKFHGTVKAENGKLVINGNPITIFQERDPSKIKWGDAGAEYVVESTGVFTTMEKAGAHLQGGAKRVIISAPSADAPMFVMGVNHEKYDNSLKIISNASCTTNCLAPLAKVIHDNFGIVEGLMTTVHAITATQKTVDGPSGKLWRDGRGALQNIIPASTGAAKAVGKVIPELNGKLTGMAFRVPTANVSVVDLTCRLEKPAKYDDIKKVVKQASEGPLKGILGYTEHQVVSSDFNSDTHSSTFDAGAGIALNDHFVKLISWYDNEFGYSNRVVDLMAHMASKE

`O=C(O)COc1nc(Cl)c(Cl)cc1Cl`: the outcome in [1], in [2], in assay [3], in [4], in [5] and in assay [6] was inactive. In addition, the outcome in assay [7], in assay [8], in assay [9], in [10], in assay [11] and in [12] was inactive. The compound was called inactive in assay [13] and in assay [14].
Regarding `CNC(=S)S`, the outcome in assay [1], in [2], in assay [3], in [4], in [15] and in assay [6] was inactive. Further, the outcome in [7], in [8] and in assay [9] was inactive.
Usually AC50 stands for the concentration at which the activity in the assay is half-maximal. In the case of `CCc1nn(C)c(C(=O)NCc2ccc(C(C)(C)C)cc2)c1Cl`, the compound was classed as inactive in assay [1], in assay [3], in assay [4], in [15], in [7] and in assay [8]. Besides, the compound was called inactive in [9], in assay [16] and in [17]. Also, the AC50 in assay [2] is 7.44 µM (active); in assay [5], 0.164 µM (active); in assay [12], 20 µM (active); in assay [14] it was 37.3 µM (active).
With `CCCCOC(=O)c1ccccc1C(=O)OCCCC`, the result in assay [1], in assay [2], in [3], in [4], in assay [15] and in [6] was inactive. In addition, the result in assay [7], in assay [9], in assay [11], in assay [12], in [13] and in [17] was inactive. Moreover, the compound was called inactive in assay [18] and in assay [14]. In addition, the concentration at half-maximal activity (AC50) was 4.22 µM (active) in [2]; 1.83 µM (active) in [5]; 4.9 µM (active) and 20 µM (active) in assay [8].
As for `CCCCNC(=O)OCC#CI`, the call in assay [1], in assay [2], in [3], in assay [6], in [8] and in [9] was inactive. Also, the result in [19], in assay [10], in [11], in assay [12], in assay [13] and in assay [17] was inactive. The compound was called inactive in assay [14]. Also, the AC50 is 0.838 µM (active) in [3], 0.664 µM (active) in assay [5] and 1.89 µM (active) in [15].
As for `CCON=C(CC)C1=C(O)CC(c2c(C)cc(C)cc2C)CC1=O` (stereo unspecified), the compound was called inactive in assay [1], in assay [2], in assay [3], in [4], in assay [15] and in [6]. Further, the compound was called inactive in assay [7], in assay [8], in [9], in assay [10], in assay [11] and in assay [12]. The compound was classed as inactive in [16], in assay [13], in assay [20] and in assay [14]. For the same compound, the AC50 in [5] is 64.2 µM (active).
